Only some compounds are listed: those with a hit (about 0.44% of all), similar ones and a draw of the others.
B2AR arrestin: beta2AR (human) beta-arrestin recruitment activity | 330,000 tested, 0.02% active | beta-arrestin recruitment to beta2AR, cell-based reporter | P07550 | Potency, µM (top dose mostly 46.1 µM), for the others: at the highest dose activation, most hits filed as activators;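 note: potency is the fitted concentration of half-maximal effect; 0% = DMSO controls and full agonism = EC100 isoproterenol or metaproterenol; nearly all actives have a fitted effect of over 65% in size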
Target sequence (P07550 whole entry, looked up): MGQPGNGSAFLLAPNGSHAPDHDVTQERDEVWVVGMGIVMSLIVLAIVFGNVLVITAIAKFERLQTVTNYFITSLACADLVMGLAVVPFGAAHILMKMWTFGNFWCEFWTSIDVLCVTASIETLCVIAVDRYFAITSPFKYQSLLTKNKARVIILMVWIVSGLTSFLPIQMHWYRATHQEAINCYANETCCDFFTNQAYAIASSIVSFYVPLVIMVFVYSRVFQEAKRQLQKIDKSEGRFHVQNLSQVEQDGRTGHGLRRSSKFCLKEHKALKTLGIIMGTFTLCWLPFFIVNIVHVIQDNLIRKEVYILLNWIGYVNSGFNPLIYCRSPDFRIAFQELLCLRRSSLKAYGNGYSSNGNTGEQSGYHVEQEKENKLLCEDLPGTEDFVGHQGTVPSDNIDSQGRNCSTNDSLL
PI4K2A inh: blocks human PI4K2A kinase activity; Q9BTU6; purified PI4K2A, ADP-Glo luminescence, 1 h; hits give low values; activity change, negative = inhibition, % at 76.9 µM; 420,000 tested, 0.13% active; AID 1346378; in the data active = activity change below about -50%; inconclusive = mostly about -30% to -49%;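 note: -100% = wells without enzyme as full effect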
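ADP-Glo luminescence measured ADP generated by PI4K2A enzyme (4 ug/mL before mixing) with 1.2 mM PI substrate (pre-mix) and 300 microM ATP (pre-mix). Tris pH7.5 buffer with MgCl2, Triton X-100; 1 h reaction at ambient temperature.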
Giardia kill: Giardia lamblia killing; Giardia lamblia trophozoite viability; 340,000 tested, 0.15% active; activity change, % at 7.66 µM, hits read low; in the data active = activity change below about -80%; inconclusive = between about -30% and that limit;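 note: parasites exposed to compound for two days anaerobically before the ATP read; % is set by controls: 0 for no effect and ±100 for the full control effect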
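Killing of trophozoites was scored by loss of ATP luminescence after a 48 hrs anaerobic exposure to compounds at 37 deg C, using 100 cells per well.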
p53 reactivator: restores transcriptional activity of mutant p53. H1299 p53-A138V BP100-luciferase reporter, luminescence, 24 h. Potency, µM (top dose mostly 92.2 µM), for the others: top-dose activity change, positive = activation, actives largely listed as activators. 320,000 tested, 0.063% active. AID 504706; note: potency is the fitted concentration of half-maximal effect; % of control where 0% means no effect; nearly all actives have a fitted effect of over 45% in size
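p53-null H1299 cells stably carrying temperature-sensitive p53-A138V and a BP100-luciferase reporter were pinned with compounds (4-point, 1:5 series) and held 24 hrs at 37 deg C. Luminescence was read 10 min after detection reagent.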
Epigenetic reg: epigenetic control regulation, reporter derepression; murine LDR cells, GFP reporter derepression, 30 h; Potency, µM (titrated, usually from 53.9 µM), for the others: top-dose GFP activation, actives largely listed as activators; 280,000 tested, 0.2% active; AID 1865; note: potency is the fitted concentration of half-maximal effect; % of control where 0% means no effect; nearly all actives have a fitted effect of over 60% in size
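Derepression of a silenced CMV-GFP reporter in murine LDR cells is scored by enumerating GFP-positive cells with a laser-scanning microplate cytometer after 30 hours of treatment at 37 C.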
Pin1 inh: human Pin1 inhibition | Pin1 FP peptide displacement, HiFluor488, 10 min | Q13526 | 390,000 tested, 0.009% active | Potency, µM (titrated, usually from 115 µM), without a hit: at the top dose activity, negative = inhibition, usual class: inhibitors | AID 504891; active = well fitted inhibition curve with a large enough effect in the polarisation, with a control signal flat, not every such curve was filed as active; inconclusive = small, poorly fitted or top-dose-only effect, or effect the other way, or a change in a side signal; inactive = no such curve, though single readings can be large or run the other way; the % refers to the polarisation; note: potency is the fitted concentration of half-maximal effect; % is set by controls: 0 for no effect and ±100 for the full control effect
Target sequence (Q13526 whole entry, looked up): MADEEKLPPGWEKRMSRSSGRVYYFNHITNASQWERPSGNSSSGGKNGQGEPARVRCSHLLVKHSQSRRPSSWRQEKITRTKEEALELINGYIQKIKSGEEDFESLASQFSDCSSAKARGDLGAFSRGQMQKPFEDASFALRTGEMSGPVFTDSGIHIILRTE
Starred values were filed as active, the others as inactive; i = inactive; u = inconclusive; x = no result given. Unless noted, calls come from the whole dose curve; as a rule, active = well fitted curve in the direction sought with a large enough effect; inconclusive = small, poorly fitted or top-dose-only effect, or another doubt; inactive = no such curve, though single readings can be large; an effect the other way counts as inactive or inconclusive.

SMILES	B2AR arrestin	PI4K2A inh	Giardia kill	p53 reactivator	Epigenetic reg	Pin1 inh
O=C(Nc1ccc(SC(F)F)cc1)c1cccc2nc3ccccc3nc12	0%	-7	-16	1%	7.1µM*	-1%
O=C1CC(c2ccc(Cl)cc2)CC(=O)N1	x	-1	x	x	x	x
Cc1cc2c(N=O)c(NO)ccc2[nH]1	0%	6	-4	u	16µM*	1%
NC(=O)C1CCN(c2ncc(-c3cccc(N4CCCC4)c3)s2)CC1	x	x	x	x	x	6%
O=c1c(O)c(-c2ccc(O)cc2O)oc2cc(O)cc(O)c12	-1%	-67*	x	8%	1%	x
CCOC(=O)/C=c1\s/c(=C\c2sccc2C)c(=O)n1CC(=O)NCc1ccc(C)cc1	0%	x	x	-1%	7.9µM*	x
CCN1/C(=C/c2cc[n+](CCCS(=O)(=O)[O-])c3ccccc23)Sc2ccccc21	0%	0	u	0%	13µM*	53%
Nc1ccc2c(c1)CN1C(=O)c3ccccc3C1=N2	x	i	x	x	x	x
CC(C)(C)NC(=O)CC1C[C@H](C(=O)N2CCCCC2)[C@@]2(C)c3[nH]c4ccccc4c3CCN2C1=O (stereo partly drawn)	1%	-59*	-3	-2%	x	4%
COC(=O)c1ccc(=O)c2nc3/c(=C/O)c(O)cc(=O)c3[nH]c12	0%	-20	-26	4%	-2%	7.1µM*
CN1CCN(C2=CC3=CC(=C(C#N)C#N)CCC3CC2)CC1 (stereo not drawn)	3%	-4	-2	0%	u	u
Cc1ccc(C2=NOC(C)(c3nnc(-c4ccncc4)o3)C2)cc1 (stereo not drawn)	x	-1	-4	x	x	0%
CC(C)(C)SCCNC(=O)c1ccccc1	0%	1	-18	u	1%	-2%
CCCOc1ccc(N)cc1N	0%	-58*	14	-50%	u	u
CCCC[n+]1ccn(-c2nc3ccccc3nc2[N-]S(=O)(=O)c2cccs2)c1	-1%	5	2	1%	10µM*	3%
Nc1nc(SCc2ccccc2Cl)nc2nc3c(cc12)CCCC3	0%	18	6	-2%	-1%	30%
Cc1occc1C(=O)NN=C1C2CC3CC(C2)CC1C3	0%	-12	-6	13µM*	-1%	-15%
CN(C)c1ccc(/C=C/c2ccc3c4ccccc4ccc3[n+]2-c2ccccc2)cc1	0%	-54*	10	-1%	7%	43%
CCCCN1C(=O)/C(=C/C=C2/CC(C)(C)CN2C)SC1=S	-1%	-5	-7	u	14µM*	u
COc1ccc(CN(Cc2ccccc2)C(=O)c2ccccc2O)cc1COc1ccc(NC(C)=O)cc1	x	x	x	x	x	17%
Fc1cc(F)cc(Nc2nc(NC3CCCC3)nc(C3CO3)n2)c1 (stereo not drawn)	x	x	x	x	x	3%
Cc1ccc(NS(=O)(=O)c2ccc3c(c2)N(C)CCO3)cc1C	x	x	x	x	x	4%
O=C(Nc1cccc2ccccc12)c1ccc([N+](=O)[O-])o1	0%	2	-98*	-9%	x	3%
Cc1ccc(NS(=O)(=O)c2cc3c(cc2-c2ccccc2)NC(=O)CO3)cc1C	x	x	x	x	x	23%
CCCCN(CCCC)Cc1cc2ccccc2c2c1COC2	-1%	-81*	5	-2%	3%	-12%
SMILES	B2AR arrestin	PI4K2A inh	Giardia kill	p53 reactivator	Epigenetic reg	Pin1 inh
CCOc1ccc(NC(=O)CSc2nc(-c3ccc(F)cc3)cc(C(F)(F)F)c2C#N)cc1	x	5	x	x	-1%	u
CCOC(=O)/C=c1\s/c(=C\c2ccc(C)cc2)c(=O)n1CC(=O)NCc1ccco1	-1%	-3	11	1%	u	16%
Cc1cc(O)c2c(c1O)C(=O)[C@]13C(=C2O)C(=O)[C@@H]2[C@@H](O)[C@H]1[C@@H]1[C@H](O)[C@H]3C(=O)C3=C(O)c4c(O)cc(C)c(O)c4C(=O)[C@]312	-1%	-64*	-13	-2%	x	u
CCc1ccc(C(=O)c2cn(CC(=O)Nc3cc(F)ccc3F)c3nc(C)ccc3c2=O)cc1	x	-14	x	x	20µM*	22%
CC1=NN(c2ccc(S(=O)(=O)O)cc2C)C(=O)C1	0%	-68*	-2	7%	-3%	6%
O=S(=O)(c1ccccc1)N1CCN(c2nc(-c3ccc(Br)cc3)cs2)CC1	x	x	x	x	x	-4%
O=C1NC(=S)S/C1=C/c1ccc(N2CCOCC2)o1	0%	-12	-15	u	-2%	u
C=CCn1cc(/C=N/Nc2nc3ccccc3[nH]2)c2ccccc21	3%	1	22	32µM*	u	-6%
O=[N+]([O-])c1ccc(/C=N/NC(=S)Nc2ccc(Cl)cc2Cl)s1	0%	-7	u	-10%	22µM*	18%
Cc1cc(C(=O)N/N=C/c2cc(N=Nc3ccccc3)ccc2O)n[nH]1	2%	-3	-13	13µM*	0%	u
CSc1nsc(/C=C/Nc2ccc(C)c(C)c2)c1C#N	-1%	3	5	7%	3.5µM*	u
Cc1ccc(NC(=S)c2nc3ccccc3s2)cc1	0%	-82*	-2	7%	-2%	-4%
CN(C)c1ccc(C(=C2C=CC(=[N+](C)C)C=C2)c2ccc(N(C)C)cc2)cc1	x	-59*	x	x	-3%	x
c1ccc(N=Nc2ccc(C3=NCCO3)cc2)cc1	x	-51*	x	x	x	x
CCCCCCCCCCCCCCCCCCN(C)C	x	0	x	x	x	x
Fc1cccc(-c2ncc(-c3ccccc3)o2)c1	x	-1	-27	x	x	2%
O=C(N1CCc2cc([S+](=O)([O-])N3CCN([S+](=O)([O-])c4c(F)cccc4F)CC3)ccc2C1)C(F)(F)F	x	x	x	x	x	-3%
O=C(c1ccco1)N1CCN(c2c([N+](=O)[O-])nn(-c3cccc(Cl)c3)[n+]2[O-])CC1	0%	-2	-87*	5%	2%	2%
CC(CC(=O)Nc1ncc([N+](=O)[O-])s1)c1ccccc1 (stereo not drawn)	-1%	0	-86*	15%	0%	-1%
COCCn1c(C)cc(C2=NNC(=Nc3ccc(OC)cc3)SC2)c1C	0%	-1	-4	-4%	-1%	1%
